# Test results: PubChem BioAssay (NCI)
# “And” between values parts separate entries of the source, which are not always exact repeats. Identical values can stand only once. This is part of a sample that, as a whole, favours compounds with a hit. Of some 83,000 tested, about 20% had one in any assay.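 Compound tested at a single concentration for 48 hours in 96-well plates; a percent growth value below 10 was scored as active.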 The source made the active and inactive calls.
# Legend:
# Test in all cases: NCI-60 one-dose screen, 48 h (100 = growth as untreated, 0 = no growth, -100 = all killed)
# [1] = system: HT29 colon
# [2] = system: SNB-75 CNS
# [3] = system: SNB-19 CNS
# [4] = system: U251 CNS
# [5] = system: PC-3 prostate
# [6] = system: SK-MEL-5 melanoma
# [7] = system: UACC-62 melanoma
# [8] = system: LOX IMVI melanoma
# [9] = system: SK-MEL-28 melanoma; conditions: 10 µM
# [10] = system: SK-MEL-2 melanoma
# [11] = system: SN12C renal
# [12] = system: UO-31 renal
# [13] = system: TK-10 renal
# [14] = system: ACHN renal
# [15] = system: CAKI-1 renal
# [16] = system: A498 renal
# [17] = system: CCRF-CEM leukemia
# [18] = system: MOLT-4 leukemia
# [19] = system: HCT-15 colon; conditions: 10 µM
structure (smiles),measurement,setting,value
CCC(C)(c1ccc(O)c(C)c1)c1ccc(O)c(C)c1,growth,[1]; 10 µM,104% (inactive)
same,growth,[2]; 10 µM,64.8% (inactive)
same,growth,[3]; 10 µM,105% (inactive)
same,growth,[4]; 10 µM,94.4% (inactive)
same,growth,[5]; 10 µM,86.1% (inactive)
same,growth,[6]; 10 µM,95.2% (inactive)
same,growth,[7]; 10 µM,68.9% (inactive)
same,growth,[8]; 10 µM,104% (inactive)
same,growth,[9],133% (inactive)
same,growth,[10]; 10 µM,94.4% (inactive)
same,growth,[11]; 10 µM,84.9% (inactive)
same,growth,[12]; 10 µM,76% (inactive)
same,growth,[13]; 10 µM,249% (inactive)
same,growth,[14]; 10 µM,98.8% (inactive)
same,growth,[15]; 10 µM,62.1% (inactive)
same,growth,[16]; 10 µM,110% (inactive)
same,growth,[17]; 10 µM,89% (inactive)
same,growth,[18]; 10 µM unless noted,130% (inactive)
S=P(N1CC1)(N1CC1)N1CC1,growth,[1]; 10 µM,99.6% (inactive) and 83.1% (inactive)
same,growth,[1]; 100 µM,54.6% (inactive)
same,growth,[2]; 10 µM,109% (inactive) and 69% (inactive)
same,growth,[2]; 100 µM,43.2% (inactive)
same,growth,[3]; 10 µM,102% (inactive) and 101% (inactive)
same,growth,[3]; 100 µM,37.3% (inactive)
same,growth,[4]; 10 µM,105% (inactive) and 84.1% (inactive)
same,growth,[4]; 100 µM,43.7% (inactive)
same,growth,[5]; 10 µM,97.5% (inactive) and 90.9% (inactive)
same,growth,[5]; 100 µM,52.7% (inactive)
same,growth,[6]; 10 µM,96.9% (inactive) and 92.8% (inactive)
same,growth,[6]; 100 µM,48.6% (inactive)
same,growth,[7]; 10 µM,100% (inactive) and 71.7% (inactive)
same,growth,[7]; 100 µM,37.1% (inactive)
same,growth,[8]; 10 µM,99.2% (inactive) and 80.5% (inactive)
same,growth,[8]; 100 µM,33% (inactive)
same,growth,[9],131% (inactive) and 116% (inactive)
same,growth,[10]; 10 µM,116% (inactive) and 93.3% (inactive)
same,growth,[10]; 100 µM,113% (inactive)
same,growth,[11]; 10 µM,98.5% (inactive) and 72.8% (inactive)
same,growth,[11]; 100 µM,44.1% (inactive)
same,growth,[12]; 10 µM,71.9% (inactive) and 83.7% (inactive)
same,growth,[12]; 100 µM,39.1% (inactive)
same,growth,[13]; 10 µM,115% (inactive) and 111% (inactive)
same,growth,[13]; 100 µM,98.8% (inactive)
same,growth,[14]; 10 µM,104% (inactive) and 60.1% (inactive)
same,growth,[14]; 100 µM,8.37% (active)
same,growth,[15]; 10 µM,91.6% (inactive) and 47.4% (inactive)
same,growth,[15]; 100 µM,2.65% (active)
same,growth,[16]; 10 µM,122% (inactive) and 69.4% (inactive)
same,growth,[16]; 100 µM,67.8% (inactive)
same,growth,[17]; 10 µM,107% (inactive) and 106% (inactive)
same,growth,[17]; 100 µM,21.4% (inactive)
same,growth,[18]; 10 µM,98.2% (inactive) and 61.8% (inactive)
same,growth,[18]; 100 µM,22.6% (inactive)
Cc1cc(C)c(N2C(=O)CC(Sc3ccccc3N)C2=O)c(C)c1 (configuration not stated),growth,[19],58% (inactive)
same,growth,[1]; 10 µM,66.2% (inactive)
same,growth,[2]; 10 µM,55.7% (inactive)
same,growth,[3]; 10 µM,83.1% (inactive)
same,growth,[4]; 10 µM,81.3% (inactive)
same,growth,[5]; 10 µM,68.4% (inactive)
same,growth,[7]; 10 µM,60.8% (inactive)
same,growth,[8]; 10 µM,69.9% (inactive)
same,growth,[9],60.7% (inactive)
same,growth,[10]; 10 µM,88.5% (inactive)
same,growth,[11]; 10 µM,90.4% (inactive)
same,growth,[12]; 10 µM,55.5% (inactive)
same,growth,[13]; 10 µM,123% (inactive)
same,growth,[14]; 10 µM,87.7% (inactive)
same,growth,[15]; 10 µM,47.7% (inactive)
same,growth,[16]; 10 µM,54.2% (inactive)
same,growth,[17]; 10 µM,34.9% (inactive)
same,growth,[18]; 10 µM unless noted,76.5% (inactive)
Cn1c2nc3ccccc3c-2nc2ccccc21,growth,[1]; 10 µM,99.7% (inactive) and 103% (inactive)
same,growth,[2]; 10 µM,101% (inactive) and 81.1% (inactive)
same,growth,[3]; 10 µM,88.8% (inactive) and 82.8% (inactive)
same,growth,[4]; 10 µM,91.4% (inactive) and 90.2% (inactive)
same,growth,[5]; 10 µM,95.4% (inactive) and 99.7% (inactive)
same,growth,[6]; 10 µM,82.5% (inactive) and 65.6% (inactive)
same,growth,[7]; 10 µM,87.4% (inactive) and 91.2% (inactive)
same,growth,[8]; 10 µM,99.5% (inactive) and 86.1% (inactive)
same,growth,[9],113% (inactive) and 106% (inactive)
same,growth,[10]; 10 µM,113% (inactive) and 112% (inactive)
same,growth,[11]; 10 µM,95% (inactive) and 87.7% (inactive)
same,growth,[12]; 10 µM,71.9% (inactive) and 48.3% (inactive)
same,growth,[13]; 10 µM,113% (inactive) and 109% (inactive)
same,growth,[14]; 10 µM,94.4% (inactive) and 79.1% (inactive)
same,growth,[15]; 10 µM,73.9% (inactive) and 93.6% (inactive)
same,growth,[16]; 10 µM,45.9% (inactive) and 80.3% (inactive)
same,growth,[17]; 10 µM,95.8% (inactive) and -21.8% (active)
same,growth,[18]; 10 µM unless noted,97.9% (inactive) and 96.7% (inactive)
N#C/C(=C/N1C(=O)/C(=C/c2ccc([N+](=O)[O-])cc2)SC1=S)c1nc2ccccc2s1,growth,[1]; 10 µM,98.6% (inactive)
same,growth,[2]; 10 µM,84.5% (inactive)
same,growth,[3]; 10 µM,86.4% (inactive)
same,growth,[4]; 10 µM,69.4% (inactive)
same,growth,[5]; 10 µM,79.7% (inactive)
same,growth,[6]; 10 µM,63.5% (inactive)
same,growth,[7]; 10 µM,70.1% (inactive)
same,growth,[8]; 10 µM,88% (inactive)
same,growth,[9],105% (inactive)
same,growth,[10]; 10 µM,94.4% (inactive)
same,growth,[11]; 10 µM,89.3% (inactive)
same,growth,[12]; 10 µM,64% (inactive)
same,growth,[13]; 10 µM,96.3% (inactive)
same,growth,[14]; 10 µM,86.5% (inactive)
same,growth,[15]; 10 µM,97% (inactive)
same,growth,[16]; 10 µM,6.8% (active)
same,growth,[17]; 10 µM,84% (inactive)
same,growth,[18]; 10 µM unless noted,78.8% (inactive)
